# Laboratory results: the supplement of paper PMC3545927
# Some of the results follow. How many sequences the whole screen found active is unknown.
# Target: furin, P09958
# Test: furin cleavage Z-score vs untreated control; higher = more cleavage, active = 3.5 or more, inactive = 1 or less, 8 variable residues between constant flanks
# In short: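 Sequencing of released DNA, tagged with adapters by PCR, gave read counts used as abundance. That DNA was freed when purified furin cut N-terminally bead-bound 8-mer peptides fused to a cDNA oligonucleotide, in 0.01 ml reactions at 1:10 enzyme:substrate in 50 mM HEPES pH 7.5 with CaCl2 and NaCl, lasting 7.5, 15 or 30 min. The cleavage Z-score was the lowess-adjusted log count versus furin-free reactions, scaled by median absolute deviation.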
# Chain of furin, P09958 (P09958 whole entry): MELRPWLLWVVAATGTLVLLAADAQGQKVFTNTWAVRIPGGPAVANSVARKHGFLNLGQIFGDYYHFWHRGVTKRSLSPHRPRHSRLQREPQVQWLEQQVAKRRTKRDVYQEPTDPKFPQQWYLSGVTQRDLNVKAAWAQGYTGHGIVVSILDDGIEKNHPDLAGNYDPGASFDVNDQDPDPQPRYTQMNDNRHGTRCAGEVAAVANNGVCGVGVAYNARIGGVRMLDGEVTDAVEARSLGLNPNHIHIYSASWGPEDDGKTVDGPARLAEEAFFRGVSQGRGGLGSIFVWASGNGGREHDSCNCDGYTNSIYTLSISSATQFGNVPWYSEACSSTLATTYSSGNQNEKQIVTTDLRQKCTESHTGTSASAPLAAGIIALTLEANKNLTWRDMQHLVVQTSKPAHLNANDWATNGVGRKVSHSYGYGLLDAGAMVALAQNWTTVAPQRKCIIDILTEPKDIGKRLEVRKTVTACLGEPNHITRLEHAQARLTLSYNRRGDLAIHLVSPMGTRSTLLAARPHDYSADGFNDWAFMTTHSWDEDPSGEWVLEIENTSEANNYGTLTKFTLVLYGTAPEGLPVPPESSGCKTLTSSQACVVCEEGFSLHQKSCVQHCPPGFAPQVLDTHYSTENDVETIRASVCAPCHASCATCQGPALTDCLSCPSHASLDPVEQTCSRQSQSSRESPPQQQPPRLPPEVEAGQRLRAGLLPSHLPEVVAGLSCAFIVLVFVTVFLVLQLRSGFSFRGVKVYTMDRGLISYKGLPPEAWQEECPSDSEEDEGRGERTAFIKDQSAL
Sequence,furin cleavage Z-score (7.5 min),furin cleavage Z-score (15 min),furin cleavage Z-score (30 min)
CAMGECSQHLAGNASASA [HC1696],2.31,0.612 (inactive),1.45
CAVVCCGMSYAGNASASA [HC102],-1.2 (inactive),-0.443 (inactive),-0.831 (inactive)
CAGACYSIEPAGNASASA [HC1595],-0.464 (inactive),-0.533 (inactive),-1.27 (inactive)
CADVMEECSQAGNASASA [HC1810],0.0621 (inactive),0.463 (inactive),-0.158 (inactive)
CAEVVTSDWVAGNASASA [HC2211],-1.36 (inactive),-1.03 (inactive),-1.22 (inactive)
CAFLLALLSCAGNASASA [HC249],-0.759 (inactive),-1.73 (inactive),-0.995 (inactive)
CAHAVGIFRAAGNASASA [HC748],-0.783 (inactive),-0.538 (inactive),0.453 (inactive)
CAHANRTGRAAGNASASA [FS-130],3.34,5.9 (active),5.93 (active)
CAVVCCSPSYAGNASASA [HC2059],0.343 (inactive),0.71 (inactive),-0.572 (inactive)
CANTNGSWHLAGNASASA [HC368],-0.455 (inactive),0.77 (inactive),-0.519 (inactive)
CARRQPIPKAAGNASASA [HC191],-0.467 (inactive),-0.696 (inactive),-2.34 (inactive)
CARRKRYAEHAGNASASA [FS-3056],8.67 (active),11.2 (active),9.71 (active)
CARKARYAIQAGNASASA [FS-1901],1.15,3.07,5.59 (active)
CARDPRAAIQAGNASASA [FS-2905],-0.00694 (inactive),-0.144 (inactive),0.0435 (inactive)
CAEDAASLRAAGNASASA [HC1536],1.18,0.0869 (inactive),0.0662 (inactive)
CARRGRPGLKAGNASASA [FS-2066],-0.499 (inactive),-1.08 (inactive),-0.201 (inactive)
CARKARWLRAAGNASASA [FS-2262],8.22 (active),9.39 (active),8.11 (active)
CARRGRAGSDAGNASASA [FS-2065],-0.603 (inactive),-0.507 (inactive),-0.432 (inactive)
CARRGRAARHAGNASASA [FS-1609],7.16 (active),6.27 (active),7.79 (active)
CAVVCCSMSAAGNASASA [HC2083],0.0703 (inactive),-1.17 (inactive),-0.85 (inactive)
CAGGWVAAQLAGNASASA [HC1067],-0.864 (inactive),-1.6 (inactive),0.105 (inactive)
CAVVVATDALAGNASASA [HC877],-0.345 (inactive),-0.967 (inactive),-0.904 (inactive)
CARRKRCMRHAGNASASA [FS-2295],6.23 (active),8.55 (active),6.72 (active)

Sequence,furin cleavage Z-score (7.5 min),furin cleavage Z-score (15 min),furin cleavage Z-score (30 min)
CARVQRMAEHAGNASASA [FS-2841],2.56,3.98 (active),4.15 (active)
CARCRKSCEHAGNASASA [FS-1997],-0.455 (inactive),-0.923 (inactive),0.798 (inactive)
CARRKRKVLHAGNASASA [FS-2515],1.78,1.49,4.34 (active)
CAREIRSEEPAGNASASA [FS-2005],0.429 (inactive),-0.412 (inactive),-0.762 (inactive)
CARRKRYAIQAGNASASA [FS-3205],8.13 (active),11.7 (active),10.8 (active)
CARRKRKKKHAGNASASA [FS-1777],-0.226 (inactive),0.662 (inactive),2.03
CARRKRYAIQAGNASASA [FU8],8.03 (active),11.3 (active),11.2 (active)
CAEVATSTWVAGNASASA [HC2183],-1.15 (inactive),-1.35 (inactive),-0.393 (inactive)
CASTPCSQHLAGNASASA [HC2542],-0.0132 (inactive),0.861 (inactive),2.13
CAITLTHPVTAGNASASA [HC978],-0.565 (inactive),-1.36 (inactive),-0.511 (inactive)
CACVVTSTWVAGNASASA [HC2160],-0.122 (inactive),1.54,-0.488 (inactive)
CARERKAGCKAGNASASA [DV2],0.35 (inactive),1.62,2.14
CAMEEYSQHLAGNASASA [HC17],-0.583 (inactive),0.186 (inactive),0.59 (inactive)
CASVLCECYDAGNASASA [HC918],-0.934 (inactive),-1.47 (inactive),-0.91 (inactive)
CARRKRYISQAGNASASA [FS-1780],6.79 (active),7.45 (active),9.13 (active)
CARKARIISQAGNASASA [FS-3157],1.75,-1.95 (inactive),-0.675 (inactive)
CARRKRHSEHAGNASASA [FS-3166],10.5 (active),10.9 (active),8.79 (active)
CARKARSYIKAGNASASA [FS-2340],-0.0545 (inactive),0.583 (inactive),3.72 (active)
CARKARMLYQAGNASASA [FS-2685],1.39,5.49 (active),5 (active)
CANTLTCYIKAGNASASA [HC1516],-0.56 (inactive),-0.15 (inactive),-0.828 (inactive)
CARRKRKKEVAGNASASA [FS-2296],1.16,-1.15 (inactive),1.21
CARKAVTHINAGNASASA [HC1427],-0.202 (inactive),-1.07 (inactive),0.0109 (inactive)
